Test results as given in the supplement of paper PMC10849652.
Of roughly 7,900 targets only a part is listed; those with a hit were picked by preference. About 0.6% of all pairs of compound and target were hits. Unmarked numbers belong to inactive results.

Experiments:
Assay in all cases: log2 fold change, soluble protein after heating vs DMSO (PISA); higher = thermal stabilisation; K562 cells, 10 uM, 30 min; active = over 0.2 and 3.5 SD of the protein, either way, in both replicates (recomputed)
[1] = compound: CC[C@@H]1C(=O)N(C)c2cnc(Nc3ccc(C(=O)NC4CCN(C)CC4)cc3OC)nc2N1C1CCCC1
Method in brief: (§1)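 K562 cells at 2×10^6 cells/mL were given 10 μM compound for 30 min. Aliquots then went through 3 min of heating across 48°C-58°C, were pooled, and were extracted in PBS with 0.5% NP-40 at 4°C, and the supernatant after 21,000xg for 90 min was quantified by TMTpro 16plex LC-MS/MS with channel sums equalised. Thermal stability relative to control samples, from duplicates, is given as log2 fold change.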

[2] = compound: CC[C@@H]1C(=O)N(C)c2cnc(Nc3ccc(C(=O)N[C@H]4CC[C@H](N5CCN(CC6CC6)CC5)CC4)cc3OC)nc2N1C(C)C [volasertib]
Method in brief: as §1

[3] = compound: CC[C@H](C)N1C=C(C2=C(C=C(C=C21)C3=CN=C(C=C3)N4CCNCC4)C(=O)NCC5=C(C=C(NC5=O)C)C)C
Method in brief: as §1

[4] = compound: CC[C@H](C)[C@@H](C(=O)N[C@@H]([C@@H](C)O)C(=O)N[C@@H](CC(C)C)C(=O)[C@]1(CO1)C)NC(=O)[C@H]([C@@H](C)CC)N(C)C(=O)C [epoxomicin]
Method in brief: as §1

[5] = compound: CCn1c(C(=O)N(C2CC2)C2CC2)cc2c3c(ncn3C)c(Nc3cc(C)n(C)n3)nc21
Method in brief: as §1

[6] = compound: CCn1cc(-c2ccnc3[nH]c(-c4cccc(CN(C)C)c4)cc23)c(-c2ccc(NC(=O)N(C)C)cc2)n1
Method in brief: as §1

[7] = compound: CN(C)CC(=O)Nc1ccc2[nH]c(=O)c3ccccc3c2c1
Method in brief: as §1

[8] = compound: CN(CCOC1=CC=C(C=C1)C[C@H]2C(=O)NC(=O)S2)C3=CC=CC=N3 (racemic) [rosiglitazone]
Method in brief: as §1

[9] = compound: CN1C2=C(C3=C1C(=O)N(N=C3)CC4=CC(=CC=C4)N)SC(=C2)S(=O)C
Method in brief: as §1

[10] = compound: CN1CCC(CNc2ccc3ncc(-c4cccc(OC(F)(F)F)c4)n3n2)CC1
Method in brief: as §1

Sequence of UniProt Q9NRX5 (Q9NRX5 whole entry, looked up): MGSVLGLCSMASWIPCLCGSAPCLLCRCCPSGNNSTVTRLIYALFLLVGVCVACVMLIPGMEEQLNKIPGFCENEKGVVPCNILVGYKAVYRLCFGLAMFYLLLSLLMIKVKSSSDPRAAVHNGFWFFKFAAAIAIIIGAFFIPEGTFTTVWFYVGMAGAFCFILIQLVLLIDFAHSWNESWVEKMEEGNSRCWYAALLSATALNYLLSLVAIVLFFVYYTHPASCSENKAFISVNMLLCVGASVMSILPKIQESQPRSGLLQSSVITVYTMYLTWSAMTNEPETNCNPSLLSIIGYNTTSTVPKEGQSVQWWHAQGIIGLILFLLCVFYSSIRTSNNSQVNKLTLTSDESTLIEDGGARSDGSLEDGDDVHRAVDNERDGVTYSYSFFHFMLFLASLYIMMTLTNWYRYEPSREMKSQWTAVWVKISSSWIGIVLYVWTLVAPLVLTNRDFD
Sequence of UniProt Q86X27 (Q86X27 whole entry, looked up): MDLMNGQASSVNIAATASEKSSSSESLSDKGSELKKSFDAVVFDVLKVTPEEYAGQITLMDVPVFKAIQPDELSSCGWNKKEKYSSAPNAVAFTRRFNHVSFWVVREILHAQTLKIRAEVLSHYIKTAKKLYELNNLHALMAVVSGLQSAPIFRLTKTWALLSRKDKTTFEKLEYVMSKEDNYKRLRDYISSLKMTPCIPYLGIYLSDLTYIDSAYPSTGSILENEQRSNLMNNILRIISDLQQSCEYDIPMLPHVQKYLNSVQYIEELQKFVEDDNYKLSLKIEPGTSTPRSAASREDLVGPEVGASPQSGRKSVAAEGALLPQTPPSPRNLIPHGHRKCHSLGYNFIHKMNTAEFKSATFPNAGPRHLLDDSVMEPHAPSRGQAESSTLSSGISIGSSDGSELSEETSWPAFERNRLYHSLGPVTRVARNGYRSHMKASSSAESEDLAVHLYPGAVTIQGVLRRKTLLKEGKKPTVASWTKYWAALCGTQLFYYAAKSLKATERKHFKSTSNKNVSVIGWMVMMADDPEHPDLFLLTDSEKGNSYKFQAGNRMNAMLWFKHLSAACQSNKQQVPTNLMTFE
Sequence of UniProt Q13546 (Q13546 whole entry, looked up): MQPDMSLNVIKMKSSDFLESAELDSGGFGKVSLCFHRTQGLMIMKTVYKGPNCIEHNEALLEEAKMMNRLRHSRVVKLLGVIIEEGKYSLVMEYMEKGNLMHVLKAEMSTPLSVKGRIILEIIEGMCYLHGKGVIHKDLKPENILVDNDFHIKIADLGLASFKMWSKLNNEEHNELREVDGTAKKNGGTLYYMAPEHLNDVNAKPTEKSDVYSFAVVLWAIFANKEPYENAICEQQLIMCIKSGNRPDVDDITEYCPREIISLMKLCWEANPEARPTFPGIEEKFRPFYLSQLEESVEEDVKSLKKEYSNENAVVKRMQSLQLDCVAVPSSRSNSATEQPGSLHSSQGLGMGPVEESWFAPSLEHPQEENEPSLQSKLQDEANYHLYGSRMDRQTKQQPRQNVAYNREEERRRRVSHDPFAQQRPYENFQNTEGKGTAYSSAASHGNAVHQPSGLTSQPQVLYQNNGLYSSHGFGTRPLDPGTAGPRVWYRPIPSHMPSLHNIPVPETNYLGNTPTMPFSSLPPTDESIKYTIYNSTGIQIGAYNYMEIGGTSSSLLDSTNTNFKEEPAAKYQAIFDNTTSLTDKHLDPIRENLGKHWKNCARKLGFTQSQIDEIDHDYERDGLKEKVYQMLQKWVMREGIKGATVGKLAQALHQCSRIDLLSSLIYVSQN
Sequence of UniProt Q7L099 (Q7L099 whole entry, looked up): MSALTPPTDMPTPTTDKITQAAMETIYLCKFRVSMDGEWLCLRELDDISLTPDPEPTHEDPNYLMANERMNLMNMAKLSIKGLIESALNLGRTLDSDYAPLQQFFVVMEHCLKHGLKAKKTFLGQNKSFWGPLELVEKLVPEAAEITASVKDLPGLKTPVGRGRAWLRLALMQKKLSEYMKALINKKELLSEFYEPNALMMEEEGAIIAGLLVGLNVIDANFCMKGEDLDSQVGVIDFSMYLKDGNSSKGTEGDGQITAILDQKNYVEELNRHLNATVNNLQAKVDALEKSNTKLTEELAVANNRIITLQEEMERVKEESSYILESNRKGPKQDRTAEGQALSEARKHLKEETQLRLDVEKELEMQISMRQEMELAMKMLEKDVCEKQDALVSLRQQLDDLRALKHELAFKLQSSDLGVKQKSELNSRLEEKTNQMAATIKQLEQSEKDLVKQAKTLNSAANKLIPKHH
Sequence of UniProt Q7Z6E9 (Q7Z6E9 whole entry, looked up): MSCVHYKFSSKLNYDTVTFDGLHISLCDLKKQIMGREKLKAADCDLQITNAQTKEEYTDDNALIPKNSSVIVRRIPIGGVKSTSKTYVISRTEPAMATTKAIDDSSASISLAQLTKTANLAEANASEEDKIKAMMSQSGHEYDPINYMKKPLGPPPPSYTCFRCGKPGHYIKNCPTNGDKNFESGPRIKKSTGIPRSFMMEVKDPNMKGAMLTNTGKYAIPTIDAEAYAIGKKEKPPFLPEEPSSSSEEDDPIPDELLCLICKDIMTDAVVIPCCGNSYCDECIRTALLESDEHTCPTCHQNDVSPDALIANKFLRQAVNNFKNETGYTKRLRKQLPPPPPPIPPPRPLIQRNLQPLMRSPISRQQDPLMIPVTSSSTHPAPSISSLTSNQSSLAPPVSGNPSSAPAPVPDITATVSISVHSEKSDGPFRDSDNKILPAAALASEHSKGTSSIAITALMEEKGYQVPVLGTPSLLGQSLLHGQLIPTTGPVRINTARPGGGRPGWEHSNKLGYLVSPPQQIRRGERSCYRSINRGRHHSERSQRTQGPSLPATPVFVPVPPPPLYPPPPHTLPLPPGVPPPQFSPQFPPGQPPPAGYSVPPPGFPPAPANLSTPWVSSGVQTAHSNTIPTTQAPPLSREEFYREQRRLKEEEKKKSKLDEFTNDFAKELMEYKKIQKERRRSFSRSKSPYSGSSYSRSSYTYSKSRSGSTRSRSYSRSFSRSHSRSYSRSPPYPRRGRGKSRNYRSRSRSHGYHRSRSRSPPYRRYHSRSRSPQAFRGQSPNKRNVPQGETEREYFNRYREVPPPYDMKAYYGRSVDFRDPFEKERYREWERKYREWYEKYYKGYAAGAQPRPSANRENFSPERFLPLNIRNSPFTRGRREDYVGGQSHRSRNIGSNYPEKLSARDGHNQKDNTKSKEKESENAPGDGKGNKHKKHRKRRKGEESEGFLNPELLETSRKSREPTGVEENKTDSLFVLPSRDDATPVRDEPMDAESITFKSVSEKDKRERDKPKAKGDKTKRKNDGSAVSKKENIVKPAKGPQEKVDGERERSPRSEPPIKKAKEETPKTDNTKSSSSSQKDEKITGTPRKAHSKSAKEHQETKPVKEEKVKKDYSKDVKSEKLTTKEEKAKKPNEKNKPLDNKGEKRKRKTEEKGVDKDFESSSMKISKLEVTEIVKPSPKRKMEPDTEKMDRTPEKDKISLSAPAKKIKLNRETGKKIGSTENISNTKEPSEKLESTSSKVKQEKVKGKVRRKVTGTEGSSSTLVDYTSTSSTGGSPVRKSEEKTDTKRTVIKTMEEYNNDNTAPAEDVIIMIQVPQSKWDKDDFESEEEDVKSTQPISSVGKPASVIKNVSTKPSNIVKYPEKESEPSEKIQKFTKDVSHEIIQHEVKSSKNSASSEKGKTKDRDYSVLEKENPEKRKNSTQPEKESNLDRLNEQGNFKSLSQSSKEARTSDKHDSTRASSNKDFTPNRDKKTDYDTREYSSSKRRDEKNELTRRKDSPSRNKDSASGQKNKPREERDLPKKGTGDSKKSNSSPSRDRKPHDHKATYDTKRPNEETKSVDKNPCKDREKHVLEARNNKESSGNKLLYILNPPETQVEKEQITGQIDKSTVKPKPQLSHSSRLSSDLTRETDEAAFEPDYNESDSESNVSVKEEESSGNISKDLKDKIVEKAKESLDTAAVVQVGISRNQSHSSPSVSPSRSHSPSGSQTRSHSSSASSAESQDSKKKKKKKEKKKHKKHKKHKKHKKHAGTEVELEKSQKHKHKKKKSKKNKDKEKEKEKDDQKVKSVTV
Sequence of UniProt A6NEQ0 (A6NEQ0 whole entry, looked up): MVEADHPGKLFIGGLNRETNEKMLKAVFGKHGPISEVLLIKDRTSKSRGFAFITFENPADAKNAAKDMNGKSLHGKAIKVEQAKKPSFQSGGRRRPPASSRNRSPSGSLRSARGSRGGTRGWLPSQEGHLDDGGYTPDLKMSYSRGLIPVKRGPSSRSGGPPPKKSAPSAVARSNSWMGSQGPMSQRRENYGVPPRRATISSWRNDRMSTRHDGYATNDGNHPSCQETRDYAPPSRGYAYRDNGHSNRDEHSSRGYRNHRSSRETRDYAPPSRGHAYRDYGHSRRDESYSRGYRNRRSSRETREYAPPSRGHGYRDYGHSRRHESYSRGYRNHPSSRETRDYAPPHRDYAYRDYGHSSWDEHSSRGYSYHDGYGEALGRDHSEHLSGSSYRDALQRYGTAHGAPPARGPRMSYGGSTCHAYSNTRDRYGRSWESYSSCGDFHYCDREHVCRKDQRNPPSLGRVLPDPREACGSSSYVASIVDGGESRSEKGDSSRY
Sequence of UniProt O43819 (O43819 whole entry, looked up): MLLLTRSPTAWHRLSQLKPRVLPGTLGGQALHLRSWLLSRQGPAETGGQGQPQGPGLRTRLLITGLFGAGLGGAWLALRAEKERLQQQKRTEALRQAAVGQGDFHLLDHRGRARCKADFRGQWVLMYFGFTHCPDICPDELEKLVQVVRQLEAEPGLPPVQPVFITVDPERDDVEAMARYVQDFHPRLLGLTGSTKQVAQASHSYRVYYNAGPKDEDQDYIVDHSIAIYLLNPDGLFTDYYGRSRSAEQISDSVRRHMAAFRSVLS
Sequence of UniProt Q5VUM1 (Q5VUM1 whole entry, looked up): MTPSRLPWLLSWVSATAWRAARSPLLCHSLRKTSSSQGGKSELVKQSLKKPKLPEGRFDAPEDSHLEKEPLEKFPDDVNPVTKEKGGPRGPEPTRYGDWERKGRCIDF

Row | Target | log2 fold change [1] | log2 fold change [2] | log2 fold change [3] | log2 fold change [4] | log2 fold change [5] | log2 fold change [6] | log2 fold change [7] | log2 fold change [8] | log2 fold change [9] | log2 fold change [10]
1 | RSRC2 (UniProt Q7L4I2) | 0.003 | -0.032 | -0.022 | 0.031 | 0.006 | -0.043 | 0.007 | 0.008 | -0.028 | -0.025
2 | RIPK1 (UniProt Q13546) | -0.069 | -0.478 (active) | 0.12 | -0.01 | -0.046 | 0.041 | 0.08 | 0.111 | 0.022 | -0.099
3 | RIC8A isoform 3 (UniProt Q9NPQ8) | -0.149 | -0.526 (active) | 0.11 | 0.061 | -0.009 | 0.036 | 0.011 | 0.095 | -0.005 | -0.186
4 | SERINC1 (UniProt Q9NRX5) | 0.001 | 0.025 | -0.223 | -0.034 | 0.019 | – | -0.023 | -0.051 | -0.194 | –
5 | SAAL1 (UniProt Q96ER3) | -0.167 | -0.245 (active) | 0.001 | 0.025 | -0.038 | 0.025 | -0.025 | 0.051 | -0.012 | -0.219
6 | RAB3GAP2 (UniProt Q9H2M9) | -0.101 | -0.358 | 0.044 | 0.022 | -0.041 | 0.088 | 0.04 | 0.053 | 0.133 | -0.132
7 | SDHAF4 (UniProt Q5VUM1) | 0.013 | 0.075 | -0.045 | -0.066 | 0.162 | – | – | 0.048 | -0.014 | –
8 | RAB3IL1 (UniProt E9PK89) | -0.012 | -0.137 | 0.25 | 0.109 | -0.138 | -0.555 (active) | 0.035 | 0.017 | – | -0.342
9 | RBBP6 (UniProt Q7Z6E9) | -0.061 | -0.068 | 0.013 | -0.001 | -0.023 | -0.003 | 0.024 | 0.014 | – | -0.014
10 | SLC18B1 (UniProt Q6NT16) | 0.031 | -0.114 | -0.034 | 0.022 | 0.068 | -0.005 | -0.134 | -0.044 | -0.035 | -0.592 (active)
11 | RBM8A (UniProt Q9Y5S9) | -0.051 | -0.041 | 0.038 | 0.005 | 0.021 | 0.014 | -0.037 | -0.004 | -0.035 | 0.065
12 | RICTOR isoform 3 (UniProt Q6R327) | -0.271 | -0.758 (active) | -0.033 | 0.064 | -0.585 | -0.083 | – | – | 0.265 | -0.169
13 | SDCBP isoform 2 (UniProt O00560) | -0.015 | -0.221 | -0.021 | 0.056 | -0.068 | -0.234 | – | 0.105 | -0.196 | -0.208
14 | SART3, A0A499FI31 | -0.235 | -0.557 (active) | 0.061 | 0.065 | -0.008 | -0.017 | 0.017 | 0.038 | -0.056 | -0.211
15 | RPS6KA1 isoform 2 (UniProt Q15418) | -0.223 | -0.212 | 0.053 | 0.071 | 0.127 | -0.146 | 0.026 | 0.044 | -0.032 | -0.438 (active)
16 | RETREG3 (UniProt Q86VR2) | -0.04 | -0.132 | 0 | 0.048 | 0.026 | -0.043 | 0.008 | 0.016 | -0.02 | -0.149
17 | RPS16 (UniProt P62249) | 0.125 | 0.388 | 0.044 | -0.118 | 0.026 | 0.124 | -0.085 | -0.072 | 0.112 | 0.1
18 | SEC23A (UniProt Q15436) | 0.149 | -0.156 | 0.1 | -0.016 | 0.017 | -0.123 | 0.052 | -0.011 | -0.027 | 0.042
19 | SIK3 (UniProt H0Y4E8) | 0.032 | -0.109 | -0.02 | – | -0.058 | -0.065 | -0.111 | – | -0.019 | -0.071

Row | Target | log2 fold change [1] | log2 fold change [2] | log2 fold change [3] | log2 fold change [4] | log2 fold change [5] | log2 fold change [6] | log2 fold change [7] | log2 fold change [8] | log2 fold change [9] | log2 fold change [10]
20 | RCOR3 isoform 3 (UniProt Q9P2K3) | 0.005 | -0.068 | -0.078 | – | -0.074 | -0.294 | 0.038 | 0.037 | 0.02 | -0.011
21 | RBM6 (UniProt P78332) | – | -0.148 | 0.094 | – | – | 0.148 | – | – | 0.109 | 0.175
22 | RBM48 isoform 2 (UniProt Q5RL73) | – | -0.003 | 0.002 | 0.003 | 0.13 | 0.078 | – | 0.006 | – | 0.114
23 | SEPTIN5 (UniProt G3XAH0) | – | 0.097 | 0.074 | 0.049 | -0.021 | 0.211 | 0.011 | 0.056 | -0.079 | 0.075
24 | RUFY3 isoform 3 (UniProt Q7L099) | -0.135 | -0.149 | -0.071 | – | -0.046 | 0.079 | 0.011 | – | -0.015 | -0.048
25 | RAF1 isoform 2 (UniProt P04049) | 0.135 | -0.361 | – | -0.003 | 0.034 | -0.241 | 0.028 | 0.042 | -0.129 | -0.222
26 | RNF220 isoform 3 (UniProt Q5VTB9) | – | -0.31 | – | – | -0.001 | – | – | – | – | –
27 | RALGPS2 (UniProt Q86X27) | 0.139 | – | – | -0.247 | 0.145 | -0.203 | -0.059 | -0.082 | 0.137 | 0.082
28 | RPS19 (UniProt M0R2L9) | – | 0.492 | -0.256 | – | – | – | – | – | – | –
29 | SAFB2 (UniProt K7EQU4) | – | – | -0.095 | -0.11 | – | – | – | -0.269 | – | –
30 | RNF41 (UniProt Q9H4P4) | 0.044 | – | – | – | – | – | – | -0.073 | – | –
31 | RABGAP1L isoform 5 (UniProt Q5R372) | – | 0.01 | 0.074 | -0.085 | 0.017 | – | – | 0.046 | 0.059 | –
32 | RBMY1E (UniProt A6NEQ0) | -0.068 | -0.236 | -0.034 | – | -0.134 | 0.084 | – | -0.058 | – | -0.199
33 | SCO2 (UniProt O43819) | -0.109 | -0.346 | – | -0.055 | 0.042 | -0.051 | 0.039 | 0.034 | -0.014 | -0.187
34 | RAD50, A0A494C0Y7 | 0.077 | -0.109 | – | – | – | 0.033 | 0.055 | -0.001 | 0.097 | 0.04
35 | RMDN2 isoform 2 (UniProt Q96LZ7) | – | – | 0.068 | – | – | – | -0.167 | – | – | –
36 | RAPGEF4 (UniProt Q8WZA2) | -0.13 | – | – | -0.038 | -0.136 | – | -0.011 | 0.065 | -0.036 | –
37 | SAP30 (UniProt O75446) | – | 0.042 | -0.039 | -0.109 | 0.115 | -0.051 | 0.013 | – | 0.175 | 0.064
38 | RPS6KA5 (UniProt O75582) | 0.024 | -0.529 | – | 0.048 | -0.127 | – | – | – | – | –
